Experimental data as given in PMC5540273 (PLoS ONE, 2017).

Experiments:
Settings in all cases: concentration: 1 μM,replicates: in singlicate; n = 1
[1] = system: FGFR1
[2] = system: FGFR2
[3] = system: FGFR3
[4] = system: FGFR4
[5] = system: FGR
[6] = system: FLT1
[7] = system: FLT3-autoinhibited
[8] = system: FLT3
[9] = system: FLT4
[10] = system: FRK
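Also: KINOMEscan kinase panel screen.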

| Structure (SMILES) | %Inh [1] | %Inh [2] | %Inh [3] | %Inh [4] | %Inh [5] | %Inh [6] | %Inh [7] | %Inh [8] | %Inh [9] | %Inh [10] |
| --- | --- | --- | --- | --- | --- | --- | --- | --- | --- | --- |
| Cl.c1ccc(Oc2ccc(Nc3ccnc4cc(-c5ccc(CN6CCNCC6)o5)ccc34)cc2)nc1 [GW567142] | 0% | 0% | 0% | 0% | 74% | 8% | 41% | 90.4% | 6% | 7% |
| NC(=O)c1ccc(-c2cc3ncnc(SCC(=O)O)c3s2)cc1 | 0% | 0% | 0% | 0% | 14% | 4% | 2% | 20% | 0% | 0% |
| Cn1ccc2ncnc(Oc3ccc(NC(=O)Nc4cccc(C(F)(F)F)c4)c(Cl)c3)c21 |  | 10% | 0% | 14% | 5% | 99.6% | 0% | 84% | 99.9% | 94.9% |
| COc1cc2ncn(-c3cc(OCC4CCCCC4)c(C(N)=O)s3)c2cc1OC [GSK204559] | 26% | 3% | 12% | 9% | 29% | 44% | 0% | 0% | 66% | 4% |
| CSc1nccc(-c2c(-c3ccc(F)cc3)ncn2CCCN2CCOCC2)n1.Cl [SB-217146] | 0% | 0% | 0% | 0% | 0% | 0% | 0% | 0% | 0% | 0% |
| C[C@@H]1CNc2c(sc3ccc4nc(-c5ccc(O)cc5)ccc4c23)C(=O)N1 | 14% | 16% | 12% | 31% | 0% | 6% | 6% | 16% | 0% | 0% |
| C[C@@H]1CNc2c(sc3ccc4nc(-c5ccncc5)ccc4c23)C(=O)N1 | 9% | 0% | 0% | 26% | 40% | 3% | 0% | 0% | 4% | 10% |
| CN(c1ccccc1CNc1nc(Nc2ccc3c(c2)CC(=O)N3)ncc1C(F)(F)F)S(C)(=O)=O | 68% | 64% | 47% | 11% | 37% | 53% | 19% | 99.5% | 85% | 54% |
| Cn1ccc2ncnc(Oc3ccc(NC(=O)Nc4cncc(C(F)(F)F)c4)c(Cl)c3)c21 |  | 0% | 0% | 0% | 0% | 94.5% | 0% | 95.7% | 99.7% | 72% |
| CS(=O)c1ccc(-c2coc3ccc(-c4n[nH]c(=O)o4)cc23)cc1 (centres unmarked) | 5% | 8% | 3% | 0% | 0% | 19% | 0% | 16% | 3% | 0% |
| Cn1ccc2ncnc(Oc3ccc(NC(=O)Nc4ccnc(C(F)(F)F)c4)c(Cl)c3)c21 |  | 5% | 0% | 0% | 2% | 94.5% | 0% | 64% | 97.4% | 2% |
| COc1ccc(Nc2nccc(N3CCC(NC(=O)c4cccc(C#N)c4)C3)n2)cc1 (centres unmarked) [GSK1379730] | 13% | 19% | 4% | 6% | 0% | 24% | 0% | 18% | 22% | 0% |
| COC(=O)Nc1nc2cc(Oc3ccc(NC(=O)Nc4cc(C(F)(F)F)ccc4Cl)cc3)ccc2[nH]1.Cl [GW697465] | 4% | 34% | 95.8% | 1% | 13% | 98.8% | 0% | 99.1% | 99.4% | 91.8% |
| O=C(Nc1ccc(Oc2ccc3nc(NC(=O)C4CC4)cn3n2)c(F)c1)c1cccn(-c2ccccc2)c1=O | 0% | 9% | 11% | 6% | 73% | 98.3% | 43% | 98.2% | 99.4% | 45% |
| Cc1nnc(-c2ccc3occ(-c4ccc(S(C)=O)cc4)c3n2)o1 (centres unmarked) | 0% | 0% | 0% | 0% | 25% | 0% | 0% | 0% | 0% | 0% |
| Cc1ccc2c(-c3ccnc(Nc4ccc(C(F)(F)F)cc4)n3)cnn2n1 [GW819776] | 5% | 0% | 0% | 6% | 4% | 0% | 0% | 59% | 0% | 20% |
| CCn1c(-c2nonc2N)nc2cncc(Br)c21 [SB-738004] | 3% | 69% | 24% | 2% | 17% | 21% | 53% | 0% | 19% | 0% |
